An excerpt weighted towards active compounds, which were near 4.2% of everything screened.
D1 ag = human D1 receptor agonism. activation, % at 2 µM. 360,000 compounds, 1% hits. HEK293 T-REx D1 cells, calcium flux, agonist mode. P21728; in the data active = activation above about 30%; note: 0% is about no effect
Target sequence (P21728 whole entry, looked up): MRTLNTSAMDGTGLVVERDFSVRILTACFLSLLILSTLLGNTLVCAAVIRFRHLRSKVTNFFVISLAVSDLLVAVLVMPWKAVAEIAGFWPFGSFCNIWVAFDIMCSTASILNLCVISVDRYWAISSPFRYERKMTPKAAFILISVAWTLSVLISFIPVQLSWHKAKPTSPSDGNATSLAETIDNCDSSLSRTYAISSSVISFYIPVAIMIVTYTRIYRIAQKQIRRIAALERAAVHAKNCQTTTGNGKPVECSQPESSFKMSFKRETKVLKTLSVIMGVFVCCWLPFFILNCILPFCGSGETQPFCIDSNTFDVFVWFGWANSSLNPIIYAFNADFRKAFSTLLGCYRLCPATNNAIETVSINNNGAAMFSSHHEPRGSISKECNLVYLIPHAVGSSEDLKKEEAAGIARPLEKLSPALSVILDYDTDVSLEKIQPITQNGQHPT
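Agonism was scored from calcium flux recorded over 180 s (1 read/s) after pintool compound addition, following a 10-cycle baseline. Cells were inducible force-coupled HEK293 TREx D1, plated overnight at 30 C and loaded with no-wash calcium dye.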
D1 antag = human D1 dopamine receptor antagonism; P21728; AID 504652; activity change, negative = inhibition, % at 10 µM; HEK293 TREx D1 cells, calcium flux, dopamine EC80; hits give low values; 360,000 compounds, 3.2% hits; in the data active = activity change below about -30%; note: % is set by controls: 0 for no effect and ±100 for the full control effect
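Compound effects on dopamine-evoked calcium signalling were measured in tetracycline-induced HEK293 Trex D1 cells. Dopamine at EC80 followed a 180 s compound pre-read, and fluorescence was tracked kinetically for 180 s more.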
D1 PAM = potentiators of human D1 dopamine receptor | HEK293 TREx D1 cells, calcium flux, dopamine EC20 potentiation | potentiation, % at 10 µM | AID 504651 | P21728 | 360,000 compounds, 0.036% hits; in the data active = potentiation above about 30%; note: 0% is about no effect
TRPV1 PAM = human TRPV1 potentiation; Q8NER1; TRPV1-expressing cells, Fluo-8 calcium influx, capsaicin EC20 potentiation; potentiation, % at 8.33 µM; 320,000 compounds, 0.02% hits; AID 540277; in the data active = potentiation above about 80%; inconclusive = between about 30% and that limit; note: 0% is about no effect
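Fluo-8 calcium influx in TRPV1-expressing cells, kinetic read (ex 480/em 520 nm). Compound added and read 3 min for agonist activity, followed by capsaicin at EC20 final and 2 min further read for enhancement.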
TRPV1 ag = activates the human vanilloid receptor TRPV1; Q8NER1; TRPV1-expressing cells, Fluo-8 calcium influx, agonist mode; activation, % at 8.33 µM; 320,000 compounds, 0.19% hits; AID 540275; in the data active = activation above about 80%; inconclusive = between about 30% and that limit; note: 0% is about no effect
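TRPV1-expressing cells were cultured overnight at 35.5C and loaded with Fluo-8 calcium dye for 40 to 90 min at room temperature. After a 10 s baseline, compound was added and calcium influx was read kinetically for 3 min (ex 480/em 520 nm).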
Numbers without * were called inactive; ? = inconclusive; nt = no result shown.

SMILES | D1 ag | D1 antag | D1 PAM | TRPV1 PAM | TRPV1 ag
Cc1ccc(C)c(NC(=O)[C@@H]2CCCN2S(=O)(=O)c2ccccc2F)c1 | 7 | 8 | 6 | -4 | 4
CCOc1cc(CNCc2ccccc2)ccc1OCC(=O)NC1CCCCC1 | 34* | -9 | -4 | 5 | 0
O=C(CCS(=O)(=O)c1cccs1)Nc1ccc(C(=O)Nc2cccc(Cl)c2)cc1 | 6 | -3 | -2 | nt | nt
C/C(=N\NC(=O)c1nnn(-c2nonc2N)c1-c1ccc2c(c1)OCO2)c1cccs1 | 183* | 62 | 6 | -8 | -4
CCOc1cc(C(=O)N(Cc2nc(-c3ccc(C)cc3)no2)C(C)C)cc(OCC)c1OCC | 19 | -35* | 1 | nt | nt
CC(NC(=O)c1ccncc1)c1ccccc1 (stereo not given) | 1 | -3 | -6 | -11 | -3
Cc1cc(OCC(=O)NCc2cccnc2)c2c(C)c(C)c(=O)oc2c1 | 2 | -6 | 0 | 5 | -4
COc1ccc(-c2noc(CNS(=O)(=O)c3ccc(Br)cc3)n2)cc1OC | 1 | -4 | 1 | nt | nt
O=C(O)c1cccc(S(=O)(=O)N2CCN(S(=O)(=O)c3ccc4c(c3)OCCO4)CC2)c1 | 0 | -11 | 14 | nt | nt
Cc1[nH]ncc1-c1nc2ccccc2[nH]1 | 1 | -9 | 4 | 13 | 0
CCC1=C(c2ccc(C)cc2)S(=O)(=O)N=C1N1CCC(C(=O)NCc2ccc(N(C)C)cc2)CC1 | 0 | -13 | -7 | nt | nt
O=C(Nc1c(C(=O)Nc2cccc(F)c2)oc2ccccc12)c1cc2ccccc2o1 | 9 | 1 | -2 | nt | nt
COc1cc(C(C)=O)ccc1OCCCN1CCC(Cc2ccccc2)CC1 | 6 | 3 | -6 | 6 | 6
CCn1nc(C(=O)Nc2ccc(Cl)c(S(=O)(=O)N3CCOCC3)c2)c2ccccc2c1=O | 4 | -37* | -4 | -4 | 3
CSc1ccccc1N1CCN(C(=O)Nc2ccc3c(c2)NC(=O)CO3)CC1 | 15 | -49* | -12 | -3 | -2
O=C(CSc1nc2c(c(=O)[nH]1)CCC2)Nc1cc(C(F)(F)F)ccc1Cl | -1 | -13 | -2 | nt | nt
CC(C)C1COC(c2cccn2Cc2ccccc2Cl)=N1 (stereo not given) | 0 | -38* | 2 | -8 | 1
CCN1C=CC2=C(C#N)C(N)C(C#N)(C#N)C(c3ccccc3C(F)(F)F)C2C1 (stereo not given) | 34* | 12 | -6 | 1 | 7
COc1ccc(NS(=O)(=O)c2ccc(N3CCCC3)c(NC(=S)Nc3cccc(C)c3C)c2)cc1 | 3 | 5 | -9 | 12 | 8
Cc1nn2c(N3CCN(CCO)CC3)c3c(nc2c1-c1ccccc1)CCCC3 | 9 | -66* | -2 | -18 | ?
COc1cc(NC(=O)Nc2cccc(C(C)=O)c2)cc(OC)c1OC | 3 | -10 | -1 | -14 | 82*
CC(=O)N1CCC2(CC1)CC(=O)c1cc(OCC(=O)N3CCOCC3)ccc1O2 | 2 | -38* | -8 | 25 | 3
COc1cc(NC(=O)Cn2nc(C(F)(F)F)c3c2CCC3)cc(OC)c1OC | 17 | -19 | -2 | nt | nt
Cc1ccc(-n2ncc(C(=O)NCCN3CCCC3)c2C2CCN(C(=O)OC(C)(C)C)CC2)cc1 | 21 | -21 | -6 | nt | nt
Cc1ccc(-c2nc3cccnc3s2)cc1NC(=O)C(C)C | 30* | 27 | 1 | nt | nt
SMILES | D1 ag | D1 antag | D1 PAM | TRPV1 PAM | TRPV1 ag
CN(C)/C=C(\C#N)C(=O)c1cccc(Oc2ccc(Br)cc2)c1 | 5 | -2 | -5 | -5 | 1
COc1cc(C(=S)N2CCOCC2)ccc1OC(=O)c1cc([N+](=O)[O-])c(C)c([N+](=O)[O-])c1 | 4 | 0 | 11 | 1 | 2
CCCN1C(=O)C2(c3ccccc31)c1c(oc3ccc(F)cc3c1=O)C(=O)N2CCCOC(C)C (stereo not given) | 0 | 9 | 1 | nt | nt
COc1cccc(NC(=O)CSc2nc3scc(C)c3c(=O)[nH]2)c1 | 10 | -15 | -6 | 19 | -1
CCOCCCn1c(=N)c(C(=O)NCc2cccnc2)cc2c(=O)n3cc(C)ccc3nc21 | 34* | -4 | -1 | nt | nt
Cc1ccc(C)c(NC(=S)NCCSc2ccc(Cl)cc2)c1 | 11 | -28 | -7 | -7 | 24
CCc1cc(=O)oc2c(C)c(OCC(=O)NCC3CCC(C(=O)O)CC3)ccc12 (stereo not given) | 3 | -66* | -13 | -10 | -4
Cc1ccc(CN2CCC(C(=O)Nc3cccc(-c4cccc(F)c4)c3)CC2)o1 | 2 | 2 | -1 | -5 | 3
CC(=O)c1ccc(NC(=O)Cn2c(=O)n(Cc3ccco3)c(=O)c3sc4ccccc4c32)cc1 | 2 | -3 | 0 | nt | nt
OCCNCCCCOc1ccc(OCc2ccccc2)cc1 | 46* | -31* | -14 | -8 | 6
N#Cc1ccc(COC(=O)C2CC(=O)N(CCc3ccccc3)C2)cc1 (stereo not given) | 12 | -2 | 4 | -28 | 9
Cc1cc2c(s1)c1cnn(Cc3c(F)c(F)c(C(F)(F)F)c(F)c3F)c(=O)c1n2C | 1 | 7 | 1 | nt | nt
OCCN1CCN(CC(O)COc2ccc(C34CC5CC(CC(C5)C3)C4)cc2)CC1 (stereo not given) | 63* | -42* | -3 | -6 | 2
Cc1ccc(C)c(Nc2nc3nonc3nc2Nc2cccc(C)c2C)c1 | 8 | -31* | -2 | nt | nt
CCC/C(O)=C1\C(=O)CC(C)(C)CC1=Nc1ccc(OC)cc1 | 1 | -6 | 51* | -2 | 2
CCOC(=O)c1[nH]c(C)c(C(=O)N2CCN(c3ccc(OC)cc3)CC2)c1C | 1 | -11 | 0 | -21 | -1
COCCCN=C1NN=C(c2cc(C)n(-c3ccccc3F)c2C)CS1 | 33* | -32* | 5 | 22 | -10
COc1cccc(CSc2nc3n(n2)C(c2cccnc2)C(C(=O)Nc2ccccc2C)=C(C)N3)c1 (stereo not given) | -1 | -7 | -2 | nt | nt
Cc1ccc(N=Nc2c(O)[nH]c3ccc(F)cc23)cc1 | 117* | -48* | -2 | 4 | -1
CCOC(=O)c1ccccc1NC(=O)N(C(C)C)C1CCN(C(C)=O)CC1 | 1 | -6 | -2 | nt | nt
CC(Oc1ccc(C(=O)c2ccccc2)cc1)C(=O)Nc1ccc(S(N)(=O)=O)cc1 (stereo not given) | 38* | -6 | -1 | -5 | ?
COc1ccc(C(=O)C2CCCN(Cc3ccc(NC(C)=O)cc3)C2)cc1OC (stereo not given) | -2 | -33* | -6 | -8 | 2
Cc1cccc(NC(=O)Cn2c(=O)nc(-c3ccccc3)c3ccccc32)c1C | -1 | 8 | 0 | nt | nt
CC1CCCC/C1=N\Nc1ccc(S(N)(=O)=O)cc1[N+](=O)[O-] (stereo not given) | 6 | -30* | -3 | 5 | 0
CCc1ccc(CNC(=O)c2ccc(OC)c(OC3CCN(C(C)C)CC3)c2)nc1 | 0 | -80* | -13 | -12 | -2
CC(C)(C)c1ccc(OCC(=O)Nc2c(C(=O)c3ccc(F)cc3)oc3ccccc23)cc1 | 1 | 0 | 8 | nt | nt
O=S(=O)(NCCNc1nccc(C(F)(F)F)n1)c1ccccc1 | 0 | 3 | -1 | -20 | 8
CC(C)Sc1nc2sc3c(c2c(=O)n1-c1ccccc1)CCCC3 | -1 | 9 | 6 | nt | nt
Cc1ccc(CN(C(=O)COc2cccc(Cl)c2)c2ccccn2)o1 | -3 | 5 | -1 | nt | nt

High-throughput results (PubChem BioAssay)
